# Bioassay records from PubChem BioAssay.
# In the library only some 17% were active in any assay of this set; here they are far more common.
# TDP1 cell noCPT: qHTS for Inhibitors of human tyrosyl-DNA phosphodiesterase 1 (TDP1): qHTS in cells in absence of CPT | DT40 Tdp1-/- hTDP1 cells, no CPT, ATP luminescence, 48 h | actives 15% (n = 420,000) | Potency, µM (titrated, usually from 46.2 µM), for the others: at the top dose activity change, negative = growth inhibition, most hits filed as inhibitors; note: % is set by controls: 0 for no effect and ±100 for the full control effect; nearly all actives have a fitted effect of over 55% in size
#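 Chicken DT40 Tdp1-/- cells stably complemented with human TDP1 were seeded at 400 cells/well with DMSO in place of 20 nM camptothecin. After compound pinning, cells grew at least 48 hr at 37 °C; viability read by CellTiter-Glo luminescence.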
# HT1080 IDH1KD tx: toxicity to HT-1080 IDH1 knockdown cells (counter line) | Potency, µM (doses to about 46.1 µM), inactives show at the top dose activity, negative = toxicity, most hits filed as cytotoxic | actives 2% (n = 360,000) | HT-1080 IDH1 knockdown viability, ATP luminescence, 48 h | AID 686971;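 note: 0% = DMSO wells and -100% = cell-free medium wells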
#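 % activity derives from luminescence (CellTiter-Glo), normalised to DMSO and no-cell wells. HT-1080-IDH1KD cells, 750/well, had 48 h compound exposure at 37 °C.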
# HT1080-NT tox: kills 2HG-producing HT-1080-NT fibrosarcoma cells | HT-1080-NT fibrosarcoma viability, CellTiter-Glo ATP luminescence, 48 h | Potency, µM (highest dose often 46.1 µM), without a hit: at the top dose activity, negative = less viability, hits mostly cytotoxic | actives 1.6% (n = 360,000) | AID 686970;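 note: NT is the 2HG producing partner of a matched IDH1 knockdown line; 0% = DMSO-treated cells and -100% = media-only wells without cells; nearly all actives have a fitted effect of over 55% in size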
#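 HT-1080-NT; 750 cells/well; 5% FBS RPMI; 48 h compound, 37 degrees C; CellTiter-Glo luminescence; curve fitting and curve-class assignment.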
# TGFb SMAD3 inh: blocks TGF-b signaling; HepG2 CAGA-GFP TGF-b/SMAD3 reporter, GFP fluorescence, 18 h; TGF-beta stimulated, 500 pg/mL final; Potency, µM (doses to about 46.1 µM), for inactives: top-dose activity, negative = inhibition, hits mostly inhibitors; actives 1.2% (n = 410,000); note: % is set by controls: 0 for no effect and ±100 for the full control effect; nearly all actives have a fitted effect of over 65% in size
#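 GFP signal (ex488/em500-530) from TGF-beta-stimulated HEPG2 CAGA-GFP cells, 500 pg/mL final, 18 h at 37 degrees C in DMEM plus 1% FBS, normalized to unstimulated and DMSO-stimulated controls.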
# TDP1 cell CPT: growth inhibition of DT40 Tdp1-/-;hTDP1 cells with camptothecin (screen for TDP1 inhibitors). actives 12% (n = 420,000). chicken DT40 Tdp1-/-;hTDP1 cells + 20 nM CPT, ATP luminescence, 48 h. AID 686979. Potency, µM (titrated, usually from 46.2 µM), for the others: top-dose activity change, negative = growth inhibition, most hits filed as inhibitors; note: % is set by controls: 0 for no effect and ±100 for the full control effect; nearly all actives have a fitted effect of over 55% in size
#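 Chicken DT40 Tdp1-/- cells stably complemented with human TDP1 were seeded at 400 cells/well in medium containing 20 nM camptothecin, exposed to pin-transferred compounds, and grown at 37 °C for at least 48 hr. Viability was read as ATP luminescence.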
# HepG2 tox: counter-screen for TGF-b inhibitors: cytotoxicity in HepG2 cells; HepG2 CAGA-GFP viability, ATP luminescence, 18 h; Potency, µM (doses to about 46.1 µM), for inactives: at the top dose activity change, negative = cytotoxicity, most hits filed as cytotoxic; actives 0.76% (n = 410,000)
#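 HepG2 CAGA-GFP cells (1000/well, DMEM with 1% FBS) received compound, then TGF-beta at 500 pg/mL final, and were incubated 18 hours at 37 degrees C. Viability was read by CellTiter-Glo luminescence. Media-only wells were set as complete cell-killing and DMSO as no toxicity.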
# * = called active by the depositor; u = inconclusive; x = no result shown. Calls come from the whole dose curve; as a rule, active = well fitted curve in the direction sought with a large enough effect; inconclusive = small, poorly fitted or top-dose-only effect, or another doubt; inactive = no such curve, though single readings can be large; an effect the other way counts as inactive or inconclusive. Potency is the fitted concentration of half-maximal effect.
SMILES,TDP1 cell noCPT,HT1080 IDH1KD tx,HT1080-NT tox,TGFb SMAD3 inh,TDP1 cell CPT,HepG2 tox
Cc1ccccc1-c1nc(-c2ccccn2)no1,u,21µM*,23µM*,0%,u,-79%
O=C(O)c1ccccc1SC1CC(=O)N(c2cccc3ccccc23)C1=O (centres undefined),2.6µM*,-6%,-22%,1%,1.8µM*,35%
CCC(=O)Nc1ccc(C(=O)OCc2ccccc2)cc1,-1%,0%,0%,-13%,-20%,1%
CCN(C(=O)c1cc2c(=O)[nH]c3ccc(C)cc3c2s1)c1ccccc1C,2.9µM*,u,-20%,-1%,2.6µM*,10%
CNC(=O)[C@H](Cc1c[nH]c2ccccc12)NC(=O)[C@@H](CC(=O)NO)CC(C)C,31µM*,x,x,x,22µM*,x
CCCCn1c(=O)[nH]c(=O)c2c1nc(Cn1ncc(Cl)c(Cl)c1=O)n2CCC,2.6µM*,12µM*,8.2µM*,6.3µM*,4.6µM*,11µM*
Cc1ccc(CNS(=O)(=O)N(C)C)cc1,-10%,28%,27%,2%,-6%,-2%
CC(C)(C)n1ncc2c(=O)n(Cc3ccc(F)c(F)c3F)cnc21,x,x,x,4%,x,-28%
CC(O)(CS(=O)(=O)Cc1cccc(C(F)(F)F)c1)C(=O)Nc1cccc(C(F)(F)F)c1 (centres undefined),-29%,16µM*,u,u,1%,-40%
CCCSc1ccc([C@H]2N[C@@](CC(C)C)(C(=O)OC)[C@H]3C(=O)N(C)C(=O)[C@@H]23)cc1,u,3%,6%,-3%,u,-14%
COc1ccccc1N1CCN(Cc2cc(=O)oc3cc(C)ccc23)CC1,u,-4%,2%,-7%,23µM*,-34%
CC(C)CCNC(=O)CCCC1=NS(=O)(=O)c2ccccc2N1,u,2%,u,-1%,-6%,8%
Cc1ccnc(NC(=O)c2cccc(S(=O)(=O)N3CCN(c4ccccc4)CC3)c2)c1,u,-20%,-15%,0%,0%,-6%
O=C1CCCCCC[C@@H](O)[C@H](O)C[C@H](c2ccccc2)O1,-28%,-2%,-7%,x,-11%,x
Cc1oc(=O)c(NC(=O)c2ccccc2)cc1C(N)=O,-2%,-4%,-18%,6%,24%,3%
COc1ccc(-n2nc([N+](=O)[O-])c(=NCCCN3CCCC3=O)n2O)cc1,u,6%,-4%,u,u,-10%
COc1ccc(S(=O)(=O)N(C)C[C@H]2Oc3ccc(NC(=O)Cc4ccccc4)cc3C(=O)N([C@H](C)CO)C[C@@H]2C)cc1,u,12%,3%,-2%,u,-14%
COc1ccc(/C=N/NC(=O)c2[nH]c3ccc(Cl)cc3c2-c2ccccc2)c(C(=O)O)c1OC,u,u,-25%,u,-26%,-21%
Cc1ccc(C(=O)Nc2ccc3oc(-c4ccc(C(C)(C)C)cc4)nc3c2)cc1,8.2µM*,x,x,0%,u,-33%
C=CCN(CC=C)C(=S)NC(=O)c1ccc([N+](=O)[O-])cc1,3.7µM*,-9%,-10%,u,5.8µM*,-15%
CC(=O)N1c2ccc(S(=O)(=O)NCC3CCC(C(=O)Nc4ccccc4C)CC3)cc2CC1C (centres undefined),21µM*,x,x,-27%,26µM*,-27%
Fc1ccc(CNC(=S)NC2CCCC2)cc1,u,u,-24%,-23%,u,4%
O=C(O)c1ccc(NC2=C(Cl)C(=O)c3ccccc3C2=O)cc1,13µM*,-16%,-10%,u,15µM*,-23%
CC(C)(C)C(=O)COC(=O)c1ccc2c(c1)C(=O)N(Cc1ccco1)C2=O,-19%,19%,19%,7%,-13%,17%
CCc1nc2c(OCc3ccc(F)cc3)cccn2c1N(C)C(=O)c1ccc(C)cc1,u,-19%,-20%,-10%,15µM*,3%
SMILES,TDP1 cell noCPT,HT1080 IDH1KD tx,HT1080-NT tox,TGFb SMAD3 inh,TDP1 cell CPT,HepG2 tox
O=C(O)c1ccc(-c2sc(Nc3ccccc3)n[n+]2-c2ccc(F)cc2)cc1,-8%,-2%,0%,-29%,-1%,-3%
OC(CCCC(O)c1ccccc1)c1ccccc1 (centres undefined),-10%,17%,12%,-2%,0%,-2%
CC(C)CCCC(C)C1CCC2C3CC=C4CC(=O)CC[C@@]4(C)C3CC[C@@]12C (some centres undefined),-1%,x,x,x,4%,x
O=C(O)c1ccccc1C(=O)N1CCN(c2cccc(Cl)c2)CC1,-15%,-1%,5%,5%,-8%,-5%
Cc1ccc(NC(=O)Cn2c(=O)n(-c3ccccc3)c(=O)c3ccc(C(=O)NCc4ccc5c(c4)OCO5)cc32)cc1,-24%,x,x,18%,u,-2%
Cc1nc2ccccn2c1-c1csc(NCc2ccco2)n1,21µM*,-25%,-27%,-6%,13µM*,-36%
CN(C)c1ccc(N/C=C/C(=O)c2ccccc2)cc1,11µM*,u,8.9µM*,11%,11µM*,-21%
Cc1cn2c(=O)c(C(=O)NCc3ccc4c(c3)OCO4)cnc2s1,-5%,11%,u,-1%,-7%,-5%
CC(C)NC(=O)CSc1c2c(nc3ccccc13)CCCC2,u,10%,10%,5%,-2%,-13%
Cc1cccc(C)c1NC(=O)C(CCc1ccccc1)N1CCC(c2ccccc2)CC1 (centres undefined),18µM*,-1%,4%,x,16µM*,x
Cc1cc(C(=O)N/N=C/c2cc(Br)cc([N+](=O)[O-])c2O)c2ccccc2n1,u,u,u,-12%,u,2%
O=C(COC(=O)/C=C/c1ccc(C(F)(F)F)cc1)NC1CCS(=O)(=O)C1 (centres undefined),21µM*,17%,3%,-4%,u,-2%
COc1cc(NC(=O)CSc2ncnc3scc(-c4ccccc4)c23)c(C(=O)O)cc1OC,1%,-2%,3%,2%,-2%,1%
Cc1ccc(-c2nc(-c3cccs3)c(-c3cccs3)[nH]2)cc1,12µM*,x,x,0%,15µM*,-37%
c1ccc(N2CCN(c3nc4cc5c(cc4s3)OCO5)CC2)cc1,-26%,-6%,8%,0%,-10%,-15%
CC(C)c1ccc(NC2CCCN(C(=O)c3cccs3)C2)cc1 (centres undefined),u,-5%,1%,-23%,21µM*,-23%
